Source: PubChem (Center for Chemical Genomics, University of Michigan)
Dicer processing: inhibitors of human Dicer processing of pre-microRNA | cat-ELCCA pre-miR-21 Dicer processing, chemiluminescence; hits give high values | z-score at 25 µM | 47,000 tested, 6% active; in the data active = z-score above about 3, passing the limit was not always enough;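 also: plate controls were vehicle for no effect and no enzyme for full effect; higher signal means more uncleaved substrate so more Dicer inhibition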
The depositor's hits bear a star. This is one part of a sample in which hits are shown more often than they occur.

SMILES | Dicer processing
Cc1cc2c(cc1C)C(c1ccc(F)c(Br)c1)CC(=O)N2 (stereo unspecified) | 0.83
COc1ccc2c(c1)-c1c(sn(-c3ccccc3OC)c1=S)C(C)(C)N2 | 6.6*
CCOC(=O)C1=C(C)Nc2nnnn2C1c1ccc(OC)c(OC)c1 (stereo unspecified) | 1.6
OCCCc1nc2ccccc2n1CCCCOc1ccc(Cl)cc1 | 6.1*
OCCNc1ncnc2ccccc12 | 0.02
COc1ccc(C2Oc3ccccc3C3CC(c4ccccc4O)=NN32)cc1 (stereo unspecified) | 5.3
CCCN(CCC)C(=O)c1cccc2c1-c1ccccc1C2=O | -1.2
N#C/C(=C(/Oc1ccc(Cl)cc1Cl)C(F)(F)F)c1ccccc1 | 0.58
Nc1nc(SCC(=O)NCCO)nc2sc3c(c12)CCCC3 | 1.3
Cc1csc(Nc2cccc3ccccc23)n1 | 3.3*
COc1cc(Cl)ccc1N/N=C(\C#N)C(N)=O | 5*
COc1ccc(Nc2c(Cl)cc(OC)cc2Cl)cc1 | 3.4
Fc1ccc(NCc2ccncc2)cc1 | 3.5*
COc1ccc(-c2nnc(N3CCOCC3)c3ccccc23)cc1 | 1.3
CCOC(=O)c1c[nH]c2ccc(C)cc2c1=O | 0.68
Nc1cccc(C(=O)CC2(O)C(=O)Nc3ccc(Cl)cc32)c1 (stereo unspecified) | 12*
Cc1ccc(-c2cc(C(=O)O)c3ccccc3n2)s1 | -0.52
CCCCc1ccc(-c2c3oc(N)c(C(=O)OCC)c3cc3oc(N)c(C(=O)OCC)c23)cc1 | 1.2
Cc1c(S(=O)(=O)Nc2ccc(Cl)c(Cl)c2)sc2ccc(Cl)cc12 | 1.9
CC(C)(Cc1nc2ccccc2[nH]1)C(=O)O | -1.3
O=C(Oc1cccc2cccnc12)c1cccs1 | 2.2
CN(C)S(=O)(=O)Nc1cccc(C(F)(F)F)c1 | 0.83
Fc1cc(Cl)ccc1CSc1nc2ncccc2[nH]1 | -0.21
O=C(CC1Sc2ccccc2NC1=O)Nc1ccc(Cl)cc1 (stereo unspecified) | -0.08
O=C(CCc1ccccc1)N1CCC(c2ccccc2)C1 (stereo unspecified) | -1.4
SMILES | Dicer processing
COc1oc(-c2ccc(C)cc2)nc1C(F)(F)F | 4.3*
Oc1ccccc1-c1nc(/C=C/c2cccs2)nn1-c1ccccc1 | 3
COC(=O)c1ccc(S(=O)(=O)N2CCC(O)(c3ccc(Cl)cc3)CC2)n1C | 0.79
NC(=O)C1CCN(C(=O)CN(CC(=O)N2CCC(C(N)=O)CC2)Cc2ccco2)CC1 | 0.68
O=c1c(O)c(-c2ccc(O)c(O)c2)oc2cc(O)cc(O)c12 | 0.32
Cc1ccc(NC(=O)CSc2ccc(C(F)(F)F)cn2)cc1C#N | 1.3
Cc1ccc(S(=O)(=O)OC2=C(C#N)CCN(S(=O)(=O)c3ccc(Cl)cc3)c3cc(Cl)ccc32)cc1 | -0.89
CC(=O)Nc1ccc2nc(-c3ccc(-c4nc5ccc(NC(C)=O)cc5[nH]4)cc3)[nH]c2c1 | -1
CCOC(=O)C1=C(C)N=C2SC(C)C(=O)N2C1c1ccc(F)cc1 (stereo unspecified) | 0.97
COCCc1nnc2n1N=C(c1ccc(Br)cc1)CS2 | -0.4
CCOc1ccc(N2C(=O)CC(Nc3ccc(N4CCOCC4)cc3)C2=O)cc1 (stereo unspecified) | -1.2
Cc1cc(NC(=O)c2nccnc2C(=O)O)n(C)n1 | -0.99
CCS(=O)(=O)c1c(S(=O)(=O)CC)c2cc(C(C)(C)C)ccn2c1C(=O)c1ccc(OC)cc1 | 5*
CCCCC(NC1CCS(=O)(=O)C1)C(=O)O (stereo unspecified) | 0.81
Cn1c(COC(=O)c2sc3ccccc3c2Cl)nc2ccccc21 | -1.4
O=C1C(=O)N(Cc2ccc(CN3C(=O)C(=O)c4ccccc43)cc2)c2ccccc21 | 3*
COC(=O)Nc1cc(C)n(-c2ccccc2)n1 | 0.02
CC1=C(C#N)C(c2ccccc2F)C2=C(CCCC2=O)N1 (stereo unspecified) | 6.6
O=S(=O)(c1cccs1)N1CCN(Cc2ccc3c(c2)OCO3)CC1 | 0.1
COC(=O)c1cnc(Sc2cc(C(F)(F)F)cc(C(F)(F)F)c2)nc1C(F)(F)F | -1.4
O=C(O)C1C2C=CC(O2)C1C(=O)NCc1cccc(Cl)c1 (stereo unspecified) | 4.4*
CNC(=O)C(NC(=O)OC(C)(C)C)C(C)OCc1ccccc1 (stereo unspecified) | -0.54
CCOC(=O)c1sc2nc(C)n(Cc3csc(-c4ccc(Cl)cc4)n3)c(=O)c2c1C | -1
Cc1ccc(S(=O)(=O)Nc2ccc(O)c3cccnc23)cc1 | 3.3*
COC(=O)c1ccccc1NC(=S)OC | 0.06
SMILES | Dicer processing
OCc1nc2ccccc2n1CC(O)COc1ccc(Cl)cc1 (stereo unspecified) | -1.9
Nc1ccc(Cc2ccncc2)cc1 | 0.52
C=C(C)CSc1nnc2c3sc4nc(N5CCOCC5)c5c(c4c3ncn12)CC(C)(C)OC5 | 3.2*
Cc1ccc2c(c1)-c1cc(C)nn1C(c1ccc3c(c1)OCO3)N2 (stereo unspecified) | 1.2
CCCCOC(=O)C1=C(C)NC2=C(C(=O)CC(C)(C)C2)C1c1ccc2c(c1)OCO2 (stereo unspecified) | 0.07
COC(=O)c1csc(S(=O)(=O)NCc2ccc(S(N)(=O)=O)cc2)c1OC | 0.51
Cc1ccc(-c2nc(C)cc(=O)[nH]2)cc1 | 2.4
COC(=O)C1=C(C)NC2=C(C(=O)CCC2)C1c1ccccc1N1CCOCC1 (stereo unspecified) | -1.5
CCOc1cc(C)c(S(=O)(=O)n2cc(C)nc2CC)cc1C | -1.8
Cc1ccc(Cn2c(C)cc(C)c(C#N)c2=O)cc1 | -0.64
N/C(=N\OC(=O)Nc1ccc(Cl)cc1)c1ncc([N+](=O)[O-])s1 | -2.5
O=C(C1=C(O)C(=O)N(CCCn2ccnc2)C1c1cccnc1)c1cccs1 (stereo unspecified) | 3.1*
CCc1ccnc(NS(=O)(=O)c2ccc(C)c(Cl)c2)c1 | 0.91
COCCOC(=O)c1c(C)oc2ccc(OC)cc12 | 2.9
CSC1=NCCCN1C(=O)c1c(-c2c(F)cccc2Cl)noc1C | -0.55
Oc1ccc(-c2csc(Nc3ccccn3)n2)cc1 | 0.3
COc1cc(C2C(C(=O)OCC3CCCO3)=C(C)NC3=C2C(=O)CC(C)(C)C3)cc(Cl)c1O (stereo unspecified) | 1.1
CC1(C)CC(=O)Nc2ccccc2S1 | 0.47
COc1cccc(C2N3CC4(C)CN2CC(C)(C3)C4)c1O (stereo unspecified) | 0.19
O=C(O)c1nc(-c2ccccc2)n(-c2ccccc2)n1 | 5.4*
CCOC(=O)C(=CNc1ccn(C)n1)C(=O)OCC | -0.18
CS(=O)(=O)N(CC(=O)N1CCc2ccccc2C1)c1cccc2ccccc12 | 1.7
CS/C(=C(/C#N)S(=O)(=O)C(C)C)N1CCOCC1 | -1.3
Cc1ccccc1-c1nc2c3c4c(sc3ncn2n1)CCCC4 | 0.26
Cc1c(CC(=O)NNS(=O)(=O)c2ccccc2C(F)(F)F)sc2ccc(Cl)cc12 | 0.58
SMILES | Dicer processing
CC1CCN(C(=O)Cn2nnc3sc4c(c3c2=O)CCCC4)CC1 | 3.5*
Cc1cccn2cc(-c3cccc(NS(=O)(=O)c4ccc(Br)cc4)c3)nc12 | 4.1*
Cc1ccc(O)c(C(=O)NNC(=S)Nc2ccccc2C(F)(F)F)c1 | 5.4
COc1ccc(NC(=O)Nc2nnc(COc3ccccc3F)s2)cc1 | 3.5*
Oc1c(C(c2ccccn2)N2CCCC2)ccc2cccnc12 (stereo unspecified) | 0.52
Cc1cc(NC(=O)c2ccco2)cc(-c2nc3ncccc3o2)c1O | -1.1
S=C1NN=C(c2ccccc2)CS1 | -6.9
Cc1ccc2oc(=O)n(CC(=O)O)c2c1 | 1.3
COc1ccc(OC)c(C2Nc3ccccc3NC3=C2C(=O)CC(c2ccccc2)C3)c1 (stereo unspecified) | 0.27
COc1cc(SC)ccc1C(=O)Nc1nc2ccc(S(C)(=O)=O)cc2s1 | 1.6
